Screening results as filed in PubChem BioAssay.
USP30 inh = blocks human USP30 ubiquitin-rhodamine cleavage | purified USP30, Ub-rhodamine cleavage fluorescence | inhibition, % at 25 µM | actives 5.3% (n = 47,000) | AID 1645860
USP8 inh = inhibitors of human USP8 deubiquitinase; purified USP8, Ub-rhodamine cleavage fluorescence, 30 min; P40818; actives 4.2% (n = 47,000); inhibition, % at 20 µM; AID 1645853
USP17 block = human USP17-like deubiquitinase inhibition. A8MUK1. purified USP17, Ub-rhodamine cleavage fluorescence, 3 h. inhibition, % at 50 µM. actives 6.5% (n = 47,000). AID 1645855
Target sequence (A8MUK1 whole entry, looked up): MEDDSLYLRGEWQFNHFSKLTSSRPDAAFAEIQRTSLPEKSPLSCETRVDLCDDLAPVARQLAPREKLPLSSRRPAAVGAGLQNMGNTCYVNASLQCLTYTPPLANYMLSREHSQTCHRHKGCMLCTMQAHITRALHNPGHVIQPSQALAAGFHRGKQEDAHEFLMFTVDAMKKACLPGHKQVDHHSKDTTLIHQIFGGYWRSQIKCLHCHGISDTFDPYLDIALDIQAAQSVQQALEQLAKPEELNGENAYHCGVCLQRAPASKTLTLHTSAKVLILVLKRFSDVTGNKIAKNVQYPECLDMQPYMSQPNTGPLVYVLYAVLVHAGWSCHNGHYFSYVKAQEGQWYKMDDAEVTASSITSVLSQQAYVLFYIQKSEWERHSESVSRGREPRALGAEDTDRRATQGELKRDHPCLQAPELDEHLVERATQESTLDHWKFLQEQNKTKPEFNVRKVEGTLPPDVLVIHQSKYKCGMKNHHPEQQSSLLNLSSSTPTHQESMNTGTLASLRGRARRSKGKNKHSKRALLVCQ
The depositor's hits bear a star; i = inactive; . = not tested or not shown. This is a sample that favours compounds with a hit; in the whole collection about 12% have one here. Rule as the data show it: active = inhibition above about 30%; inactive = the rest.

SMILES	USP30 inh	USP8 inh	USP17 block
O=C(CS(=O)(=O)c1cn(CC(=O)N2CCCCCC2)c2ccccc12)Nc1ccccc1F	17.9	20.9	18.1
COc1ccc(NC(=O)COC(=O)Cn2cnc3ccccc32)cc1OC	-5.0	-39.6	-5.7
Cc1ccc(NC(=O)Cc2nc(-c3ccccn3)n[nH]2)cc1C	-12.2	-363.6	-28.9
Cc1cc(C)c2cc(C)c(SCC(=O)N3CCCCC3)nc2c1	28.1	6.3	16.2
Cc1c(C(=O)N(C)c2nc3c(s2)CCc2occc2-3)oc2ccccc12	66.4*	48.1*	79.1*
O=C(Cc1ccccc1F)N1CCC(c2[nH]nc3nccnc23)CC1	5.6	-33.9	-9.2
O=C1CCCC[C@@H]2[C@H](CCN2Cc2ccc3ncccc3c2)N1Cc1ccccc1F	-65.4	47.2*	7.6
O=C(NC1CC1)C1CCN(c2nc3ccc(-c4cncnc4)nc3s2)CC1	-26.2	2.3	0.2
Cc1nc2ccn(Cc3ccco3)c(=O)c2cc1C(=O)NCc1cccs1	10.0	6.0	4.8
Cc1ccc(Cl)cc1NC(=O)COC(=O)c1ccc2ccccc2n1	i	-9.9	-203.4
CCn1c(CC(=O)Nc2cccc(C)c2C)nnc1SCC(=O)N1CCOCC1	-0.1	-13.5	-6.3
Nc1ncnc2sc(Nc3ccc([N+](=O)[O-])cc3)nc12	39.5*	50.4*	33.6*
Cc1nc2ccccc2n1CCC(O)c1ccccc1 (configuration not stated)	10.0	9.8	4.3
Cc1ccc(N2CC(c3nnc(NC(=O)CCc4ccccc4)s3)CC2=O)cc1C (configuration not stated)	0.0	-1.2	-11.0
COc1ccc(CCC(=O)Nc2cc(F)c3nc(N4CCOCC4)ccc3c2)cc1	12.4	46.7*	2.1
COc1ccccc1C(=O)Nc1ccc2c(c1)NC(=O)C(C)O2 (configuration not stated)	-4.7	3.1	-14.4
COc1ccc(-c2c3c(=O)n(Cc4cccnc4)ccc3nc3nc(C)nn23)cc1	8.2	1.8	5.0
COc1ccc(C(=O)NC2(Cc3ccccc3)N=C3C(C)=CC=CN3C2=O)cc1 (configuration not stated)	8.8	21.2	18.6
Cc1nn(-c2nc3ccccc3n2C)c2c1C(c1ccccc1)CC(=O)N2 (configuration not stated)	-0.5	-2.8	7.0
CCOC(=O)N1CCN(C(=O)c2[nH]nc3c2CCc2ccccc2-3)CC1	16.1	23.7	-12.0
COc1ccccc1CNC(=O)c1[nH]nc2c1CCc1ccccc1-2	4.4	-4.5	0.0
COc1cccc(-c2cc(C(=O)Nc3ccccc3)[nH]n2)c1	34.8*	11.8	38.7*
CCN1C[C@@]23CN(C(=O)c4cccc(OC)c4)C[C@@H](C[C@@H]2S1(=O)=O)O3	8.3	-21.8	-5.3
Cc1cc(S(=O)(=O)N2CCCC2c2nnc3n2CCNCC3)ccc1F (configuration not stated)	-3.1	-32.0	-3.0
Cc1c(S(=O)(=O)N2CCCC2)c(C)n(C)c1C(=O)N1CCc2ccccc21	-0.1	-0.1	-4.9
SMILES	USP30 inh	USP8 inh	USP17 block
O=c1c2ccc(Cl)cc2ncn1Cc1csc(-c2ccccc2)n1	0.0	16.8	26.9
Cc1c(C(=O)NCc2ccccc2)nnn1-c1cccc2c1CCN(C)C2	-18.1	-22.1	-17.0
COc1ccc(CCNc2nc(C)c(-c3ccccc3)s2)cc1OC	-4.3	-16.2	-0.8
COc1ccc(-c2noc([C@@H]3C[C@H](NC(=O)Nc4ccc(C)cc4)CN3C)n2)cc1	41.9*	24.7	3.9
O=C(CCCn1c(SCc2ccccc2F)nc2ccccc2c1=O)NCCc1ccccc1	14.9	2.4	5.9
Cc1nnc(-c2ccc3ccn(CC(=O)N4CCN(c5ccccn5)CC4)c3c2)o1	-8.4	6.1	3.1
COc1ccc(-c2noc(C3CCCN3C(=O)Nc3ccc(C)cc3C)n2)cc1 (configuration not stated)	33.1*	15.1	14.2
CN(C)c1cccc(C(=O)N2CC3CN(S(=O)(=O)c4ccccc4)CC(C2)O3)c1	29.0	1.8	11.9
CCn1c(CCNC(=O)c2ccccc2)nc2ccccc21	.	-4.3	4.3
COc1cccc([C@H]2C[C@@](O)(CNC(=O)c3ncccc3C)[C@H](O)[C@@H](C)O2)c1	23.0	15.8	13.1
COc1ccc(N(CC(=O)Nc2ccc(OC)c(OC)c2)S(=O)(=O)c2c(C)nn(C)c2C)cc1	40.7*	-12.2	23.4
O=C(/C=C/c1ccc(O)c(O)c1)O[C@@H]1C[C@](O)(C(=O)O)C[C@@H](O)[C@H]1O	-2.5	-5.9	-64.2
COc1ccc(-c2nc3c(c(SCC(=O)Nc4ccc(OC)cc4OC)n2)COC(C)(C)C3)cc1	-0.4	-8.8	-7.0
O=C1CN(C(=O)CC2CCCCC2)C(c2ccccc2)c2cc(Cl)ccc2N1 (configuration not stated)	43.1*	34.4*	26.8
Cc1cc2c3c([nH]c2cc1S(=O)(=O)N1CCCCC1C)CCCC3=O (configuration not stated)	-51.5	11.5	36.8*
O=C1NCc2ccccc2CC12CCN(Cc1cccc3ccccc13)C2 (configuration not stated)	31.6*	6.2	10.0
O=C(Nc1cc(F)c2nc(N3CCCC3)ccc2c1)c1ccco1	-138.1	70.2*	55.5*
COc1ccc(-n2nnc(-c3nc(-c4ccccc4F)no3)c2N)cc1	.	1.2	51.8*
CC(C)(C)c1ccc(C(=O)Nc2ccc(O)cc2C(=O)O)cc1	22.7	14.3	28.3
CCOC(=O)c1ccccc1NC(=O)C(=O)CC(=O)c1ccc(OC)cc1	-18.1	77.9*	31.4*
CCc1ccccc1NC(=O)Cn1c(C)nc2c(c1=O)CCN(Cc1ccccc1)C2	-54.2	51.5*	19.3
Cc1cc(=O)n(CC(=O)NCc2ccccc2F)c2c1c(C)nn2-c1ccccc1	33.1*	2.3	61.9*
Cn1cc(C(=O)Nc2ccc(F)cc2)c(S(=O)(=O)N2CCCCC2)n1	4.7	-5.0	-6.3
COc1ccc(NC(=O)c2ccccc2-c2nc(-c3ccc(Cl)cc3)no2)cc1OC	-16.8	-11.9	-18.4
CCC(C)[C@H](NC(=O)[C@@H]1Cc2c([nH]c3ccccc23)C2c3ccccc3C(=O)N21)C(=O)NC(C)C (some centres not stated)	-90.8	-3.8	-17.4
SMILES	USP30 inh	USP8 inh	USP17 block
Cc1cc(-c2ccccc2C(=O)O)nc(C2CCCN(S(C)(=O)=O)C2)n1 (configuration not stated)	-0.9	-28.3	-1.4
COc1ccc(-c2noc(C3(c4ccc(OC)cc4)CCOCC3)n2)cc1	18.4	15.0	14.3
Cc1ccc(NC(=O)c2cnn3c2NC(C(=O)O)=CC3/C=C/c2ccccc2)cc1 (configuration not stated)	5.3	34.3*	19.4
Cc1ccc(C)c(Cn2cc(S(=O)(=O)N3CCOCC3)ccc2=O)c1	8.1	10.1	10.9
COc1ccc(CCNC(=O)c2ccc(Cn3c(=O)c4ccccc4n(CC(=O)N4CCC(C)CC4)c3=O)cc2)cc1OC	18.5	19.4	27.5
O=C(c1ccccc1F)N1CCC2(CC1)OCCN2S(=O)(=O)c1ccccc1	4.9	8.6	0.0
